Holding throughout (design): scale not given: direction of the effect not stated beside the values
In experiment [1] the target is Protein translocase subunit SecA (Escherichia coli (strain K12)) (UniProt P10408). The experiment is described as follows: Assay to Identify E. coli SecA ATPase Inhibitors. In kind it is functional. The following applies: 30 µM.
Experiment [2] concerns the target T1, Ubiquitin-activating enzyme e1, putative (Leishmania donovani (strain BPK282A1)) (UniProt E9BSI1).
T1 sequence (whole entry): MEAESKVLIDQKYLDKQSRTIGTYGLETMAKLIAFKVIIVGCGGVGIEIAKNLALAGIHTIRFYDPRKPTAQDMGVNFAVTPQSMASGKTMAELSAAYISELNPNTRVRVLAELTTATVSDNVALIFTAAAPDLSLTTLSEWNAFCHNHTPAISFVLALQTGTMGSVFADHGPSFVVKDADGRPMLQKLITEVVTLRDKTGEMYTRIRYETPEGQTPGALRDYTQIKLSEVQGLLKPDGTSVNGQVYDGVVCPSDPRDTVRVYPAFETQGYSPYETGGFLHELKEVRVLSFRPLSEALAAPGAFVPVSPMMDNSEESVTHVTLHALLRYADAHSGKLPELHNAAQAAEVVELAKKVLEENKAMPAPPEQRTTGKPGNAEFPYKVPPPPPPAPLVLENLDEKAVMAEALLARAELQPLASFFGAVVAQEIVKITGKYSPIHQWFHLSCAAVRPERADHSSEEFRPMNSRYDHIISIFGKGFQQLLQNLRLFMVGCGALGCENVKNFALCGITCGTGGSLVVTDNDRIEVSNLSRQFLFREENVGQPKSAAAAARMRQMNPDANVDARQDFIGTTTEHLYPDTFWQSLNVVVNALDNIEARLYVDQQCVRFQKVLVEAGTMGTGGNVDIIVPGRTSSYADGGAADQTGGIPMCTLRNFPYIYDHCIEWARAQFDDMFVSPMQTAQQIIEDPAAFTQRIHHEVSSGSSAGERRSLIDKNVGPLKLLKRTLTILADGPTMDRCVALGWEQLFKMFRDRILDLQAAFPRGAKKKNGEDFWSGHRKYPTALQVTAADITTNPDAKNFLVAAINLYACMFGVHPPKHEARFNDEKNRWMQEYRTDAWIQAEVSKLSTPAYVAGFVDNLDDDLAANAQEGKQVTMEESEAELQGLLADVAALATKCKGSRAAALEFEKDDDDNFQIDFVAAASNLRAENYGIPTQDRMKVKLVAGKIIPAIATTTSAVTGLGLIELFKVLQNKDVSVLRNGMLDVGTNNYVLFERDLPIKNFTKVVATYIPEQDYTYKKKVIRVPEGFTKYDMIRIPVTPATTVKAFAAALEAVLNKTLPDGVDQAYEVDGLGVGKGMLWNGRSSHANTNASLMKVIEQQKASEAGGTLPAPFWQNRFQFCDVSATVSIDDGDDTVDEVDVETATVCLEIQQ
The experiment is described as follows: Leishmania donovani Ubiquitin Activating Enzyme (LdE1). It is filed as functional. The following applies: 30 µM.

Experiment [3] deals with AMP-activated protein kinase, AMPK (Homo sapiens) (UniProt P54646+O43741+P54619+Q9UGJ0+Q9Y478+Q13131+Q9UGI9). The experiment is described as follows: AMP-dependent Kinase enzyme assay. An in vitro enzyme assay that detects ADP turnover that is directly proportional to AMPK activity. This uses naive AMPK that is activated during the assay with MK-8722. In kind it is functional. The following applies: 30 µM.

Experiment [4] has as its target Sialic acid-binding Ig-like lectin 9 (Homo sapiens) (UniProt Q9Y336). As to the kind of experiment: Hs-Siglec9 ALPHAscreen SOP 20170721. The following applies: 10 µM. (Bead proximity is the source of the signal in Alpha formats.)
Experiment [5] relates to Trypanosoma cruzi. The experiment is described as follows: Trypanosoma cruzi phosphomannomutase and mannose-1-phosphate guanylyltransferase assay. It is filed as functional. The following applies: 10 µM.
Experiment [6] concerns the target T2, Arginase-2, mitochondrial (Homo sapiens) (UniProt P78540).
T2 sequence (whole entry): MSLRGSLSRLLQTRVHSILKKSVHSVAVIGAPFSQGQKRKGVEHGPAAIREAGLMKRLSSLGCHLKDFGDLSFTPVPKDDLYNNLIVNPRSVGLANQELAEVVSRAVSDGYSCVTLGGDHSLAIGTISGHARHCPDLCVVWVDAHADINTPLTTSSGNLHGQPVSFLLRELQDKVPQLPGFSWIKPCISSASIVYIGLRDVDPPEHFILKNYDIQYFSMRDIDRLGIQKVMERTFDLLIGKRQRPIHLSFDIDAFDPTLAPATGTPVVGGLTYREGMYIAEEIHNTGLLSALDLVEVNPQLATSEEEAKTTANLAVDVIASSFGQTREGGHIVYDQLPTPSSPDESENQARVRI
As to the kind of experiment: in vitro enzyme assay to detect the production of urea directly proportional to the activity of Arginase II. Also: in the data most compounds retested in dose-response had high values. It is filed as functional. The following applies: 33.3 µM.

The target in experiment [7] is T3, Proteasome subunit beta (Trypanosoma cruzi) (UniProt O96673).
T3 sequence (whole entry): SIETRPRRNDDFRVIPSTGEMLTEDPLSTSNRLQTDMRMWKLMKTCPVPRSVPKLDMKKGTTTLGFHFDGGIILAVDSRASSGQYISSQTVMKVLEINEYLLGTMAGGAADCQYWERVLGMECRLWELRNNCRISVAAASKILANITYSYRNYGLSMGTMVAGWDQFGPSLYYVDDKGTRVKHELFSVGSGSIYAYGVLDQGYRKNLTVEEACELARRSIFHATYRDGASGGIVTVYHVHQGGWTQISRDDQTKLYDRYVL
As to the kind of experiment: Trypanosoma cruzi proteasome chymotrypsin-like activity (TcProtChymo) assay. Also: in the data most compounds retested in dose-response had high values. The following applies: 9.37 µM. In kind it is functional.

For experiment [8], the species on record is Homo sapiens. As to the kind of experiment: To identify inhibition of the IFN signalling (Jak-Stat) pathway via expression of an eGFP reporter gene under the control of an IFN-stimulated response element (ISRE) containing MxA promoter. In kind it is functional. The following applies: 30 µM.
Experiment [9] deals with T4, Tyrosyl-tRNA synthetase, putative (Trypanosoma cruzi (strain CL Brener)) (UniProt Q4DSP6).
T4 sequence (whole entry): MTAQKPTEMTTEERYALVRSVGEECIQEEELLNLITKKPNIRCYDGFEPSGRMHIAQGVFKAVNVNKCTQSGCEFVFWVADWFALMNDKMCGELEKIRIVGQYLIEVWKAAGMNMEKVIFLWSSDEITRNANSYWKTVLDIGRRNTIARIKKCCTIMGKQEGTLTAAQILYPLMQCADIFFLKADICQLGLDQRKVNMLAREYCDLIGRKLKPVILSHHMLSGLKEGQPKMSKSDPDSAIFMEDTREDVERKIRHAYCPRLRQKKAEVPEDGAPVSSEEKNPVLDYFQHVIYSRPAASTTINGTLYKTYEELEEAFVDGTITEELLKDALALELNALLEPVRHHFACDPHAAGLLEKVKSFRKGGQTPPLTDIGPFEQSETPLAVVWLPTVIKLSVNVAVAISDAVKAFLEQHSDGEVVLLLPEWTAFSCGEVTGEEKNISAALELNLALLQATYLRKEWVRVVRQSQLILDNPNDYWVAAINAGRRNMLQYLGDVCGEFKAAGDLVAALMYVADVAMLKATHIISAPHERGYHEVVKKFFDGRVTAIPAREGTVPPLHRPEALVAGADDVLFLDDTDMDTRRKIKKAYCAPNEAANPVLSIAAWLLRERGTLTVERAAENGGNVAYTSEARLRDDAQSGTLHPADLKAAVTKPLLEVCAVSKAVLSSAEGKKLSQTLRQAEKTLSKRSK
As to the kind of experiment: Trypanosoma cruzi tyrosyl tRNA synthetase (TcYRS) _High Tyrosine SOP. Also: in the data most compounds retested in dose-response had high values. In kind it is functional. The following applies: 30 µM.

The target in experiment [10] is T4, Tyrosyl-tRNA synthetase, putative (Trypanosoma cruzi (strain CL Brener)). The experiment is described as follows: Trypanosoma cruzi tyrosyl tRNA synthetase (TcYRS) SOP. The following applies: 30 µM. It is filed as functional.
The target in experiment [11] is Chromo domain-containing protein 1 (Saccharomyces cerevisiae (strain ATCC 204508 / S288c) (Baker's yeast)) (UniProt P32657). As to the kind of experiment: ScCHD-1 Enzyme Inhibition Assay. Also: in the data most compounds retested in dose-response had high values. In kind it is functional. The following applies: 30 µM.
Chain of Chromo domain-containing protein 1 (Saccharomyces cerevisiae (strain ATCC 204508 / S288c) (Baker's yeast)) (P32657 whole entry, the tested form may be a part): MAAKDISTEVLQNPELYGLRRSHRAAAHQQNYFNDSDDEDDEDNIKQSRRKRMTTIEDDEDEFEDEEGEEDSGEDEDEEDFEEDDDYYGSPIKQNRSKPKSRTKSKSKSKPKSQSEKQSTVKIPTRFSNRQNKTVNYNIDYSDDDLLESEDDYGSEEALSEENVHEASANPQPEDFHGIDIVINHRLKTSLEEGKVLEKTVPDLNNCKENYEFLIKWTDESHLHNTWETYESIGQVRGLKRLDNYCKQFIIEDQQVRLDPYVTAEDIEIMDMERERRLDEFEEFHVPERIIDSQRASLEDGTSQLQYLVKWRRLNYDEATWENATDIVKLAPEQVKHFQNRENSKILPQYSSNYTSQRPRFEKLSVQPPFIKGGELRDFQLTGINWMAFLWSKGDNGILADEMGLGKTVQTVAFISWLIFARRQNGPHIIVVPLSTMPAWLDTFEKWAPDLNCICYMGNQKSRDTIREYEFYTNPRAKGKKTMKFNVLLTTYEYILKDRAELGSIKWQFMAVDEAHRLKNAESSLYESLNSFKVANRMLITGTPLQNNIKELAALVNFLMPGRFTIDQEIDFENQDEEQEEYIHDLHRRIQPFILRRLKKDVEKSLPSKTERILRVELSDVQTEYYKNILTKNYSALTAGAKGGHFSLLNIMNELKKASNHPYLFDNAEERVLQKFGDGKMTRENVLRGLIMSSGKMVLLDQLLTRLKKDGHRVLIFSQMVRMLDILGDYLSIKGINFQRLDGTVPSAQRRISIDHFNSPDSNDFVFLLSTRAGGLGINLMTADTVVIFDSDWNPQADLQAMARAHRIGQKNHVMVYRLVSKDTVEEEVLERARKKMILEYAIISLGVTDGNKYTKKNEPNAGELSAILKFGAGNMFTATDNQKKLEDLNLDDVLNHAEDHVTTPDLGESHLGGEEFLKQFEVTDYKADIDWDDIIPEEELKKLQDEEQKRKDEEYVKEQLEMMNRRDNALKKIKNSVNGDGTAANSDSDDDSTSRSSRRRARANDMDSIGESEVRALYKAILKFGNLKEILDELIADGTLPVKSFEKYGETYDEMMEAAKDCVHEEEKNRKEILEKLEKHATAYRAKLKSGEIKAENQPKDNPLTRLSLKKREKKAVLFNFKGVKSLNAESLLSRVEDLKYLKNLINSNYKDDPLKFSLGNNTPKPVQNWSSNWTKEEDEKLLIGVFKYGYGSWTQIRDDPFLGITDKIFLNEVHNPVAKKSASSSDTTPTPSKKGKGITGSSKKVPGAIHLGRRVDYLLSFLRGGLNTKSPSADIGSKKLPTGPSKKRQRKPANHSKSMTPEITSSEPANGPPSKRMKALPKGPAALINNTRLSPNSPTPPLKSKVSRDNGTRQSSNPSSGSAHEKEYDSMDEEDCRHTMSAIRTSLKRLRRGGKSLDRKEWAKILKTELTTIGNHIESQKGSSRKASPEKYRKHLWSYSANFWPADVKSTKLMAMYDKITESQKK

The record followed here is ChEMBL document CHEMBL3988442, “University of Dundee, Small-Polar-MMV Screening Library” (2021).

For some of these results: Results with a measured potency or affinity are listed apart.

Chain of Protein translocase subunit SecA (Escherichia coli (strain K12)) (P10408 whole entry): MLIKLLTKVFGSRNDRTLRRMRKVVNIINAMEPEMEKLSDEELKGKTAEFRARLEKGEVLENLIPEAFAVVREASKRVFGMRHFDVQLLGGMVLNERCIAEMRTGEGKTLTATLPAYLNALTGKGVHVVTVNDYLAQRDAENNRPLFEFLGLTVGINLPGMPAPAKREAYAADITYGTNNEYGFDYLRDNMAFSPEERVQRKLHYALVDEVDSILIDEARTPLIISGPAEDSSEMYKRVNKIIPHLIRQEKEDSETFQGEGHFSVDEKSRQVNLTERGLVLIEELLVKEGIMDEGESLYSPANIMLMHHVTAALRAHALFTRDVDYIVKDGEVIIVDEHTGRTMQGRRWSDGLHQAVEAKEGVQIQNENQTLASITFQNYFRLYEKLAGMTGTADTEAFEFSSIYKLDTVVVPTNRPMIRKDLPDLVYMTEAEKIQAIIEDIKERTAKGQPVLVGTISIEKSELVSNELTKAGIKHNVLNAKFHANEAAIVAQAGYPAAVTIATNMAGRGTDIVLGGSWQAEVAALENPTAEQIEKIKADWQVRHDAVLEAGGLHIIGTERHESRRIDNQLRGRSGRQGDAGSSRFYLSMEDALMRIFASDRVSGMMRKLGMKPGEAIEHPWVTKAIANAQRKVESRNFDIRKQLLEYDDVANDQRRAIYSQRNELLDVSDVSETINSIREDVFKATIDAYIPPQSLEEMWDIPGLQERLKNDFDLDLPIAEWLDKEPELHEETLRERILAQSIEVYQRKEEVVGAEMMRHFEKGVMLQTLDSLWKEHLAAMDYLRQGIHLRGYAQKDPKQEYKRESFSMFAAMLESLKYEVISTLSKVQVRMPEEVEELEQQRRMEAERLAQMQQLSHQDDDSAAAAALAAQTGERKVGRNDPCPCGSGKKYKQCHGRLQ
Chain of Sialic acid-binding Ig-like lectin 9 (Homo sapiens) (Q9Y336 whole entry): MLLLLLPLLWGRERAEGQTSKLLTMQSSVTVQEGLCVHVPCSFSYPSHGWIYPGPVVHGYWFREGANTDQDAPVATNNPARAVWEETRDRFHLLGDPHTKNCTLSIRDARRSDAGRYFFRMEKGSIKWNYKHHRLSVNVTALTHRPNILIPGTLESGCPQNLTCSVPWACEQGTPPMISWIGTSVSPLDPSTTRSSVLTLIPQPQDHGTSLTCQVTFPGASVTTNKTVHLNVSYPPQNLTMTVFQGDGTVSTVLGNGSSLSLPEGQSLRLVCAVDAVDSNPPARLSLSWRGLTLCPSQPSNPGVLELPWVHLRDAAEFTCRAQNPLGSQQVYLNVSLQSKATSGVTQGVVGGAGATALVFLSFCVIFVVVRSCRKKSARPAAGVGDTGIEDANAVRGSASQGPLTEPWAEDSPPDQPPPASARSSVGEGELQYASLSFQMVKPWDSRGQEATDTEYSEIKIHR

As for `CN(CCn1nc2ccccn2c1=O)CC(=O)NC1CC1`, the Percent Effect in experiment [1] is 0.259%; in [2], -2.63%; in experiment [3] it was 7.37%; in experiment [4], -0.458%; in experiment [5], -2.63%; in [6], 15.4%. Besides, the Percent Effect in experiment [7] was 10.4%; in experiment [8] it was -11.8%; in [9] it was 2.13%; in experiment [10] it was 0%; in experiment [11], -5.38%.
As for `CS(=O)(=O)NC1CCCN(C(=O)NCc2cc[nH]n2)C1` (stereo unspecified), the Percent Effect in [1] was -5.06%; in [2] it was -31.2%; in experiment [3], -5.48%; in experiment [4] it was -13.5%; in [5] it was 5%; in experiment [6], -6.11%. The Percent Effect is 17.1% in experiment [7]; -0.514% in experiment [8]; 8.57% in experiment [9]; 21.2% in [10]; -16.2% in [11].
Take `COc1cc(CNCc2c(C(C)C)nn(C)c2N(C)C)ccn1`: the Percent Effect in experiment [1] was -0.0523%; in [2], 15.8%; in [3] it was -8.02%; in [4] it was 2.55%; in experiment [5], 1.13%; in experiment [6], -3.06%. For the same compound, the Percent Effect is 14% in experiment [7]; -9.51% in experiment [8]; 4.41% in experiment [9]; 4.88% in experiment [10]; -6.52% in [11].
Take `CN1CCN(C(=O)c2ccc(=O)n(C)c2)Cc2ccccc21`: the Percent Effect was -3.95% in experiment [1]; -16.2% in [2]; -7.07% in experiment [3]; 15.3% in experiment [4]; 3.62% in [5]; -4.25% in [6]. In addition, the Percent Effect in experiment [7] is 0.539%; in experiment [8], 5.67%; in experiment [9] it was 3.96%; in [10], 18.3%; in experiment [11], -2.09%.
In the case of `O=C(NCC1(N2CCOCC2)CCSC1)Nc1ccc(F)cc1` (stereo unspecified), the Percent Effect in [1] was 0.856%; in experiment [2], 5.41%; in [3], -4.15%; in [4] it was 1.34%; in experiment [5], 0.193%; in experiment [6], -2.86%. Also, the Percent Effect was 17.9% in experiment [7]; -10.2% in [8]; 5.82% in [9]; 9.76% in experiment [10]; -1.18% in experiment [11].
Turning to `O=C(O)c1nnn(-c2ccc(OC(F)(F)F)cc2)c1-c1ccncc1`, the Percent Effect in experiment [1] is -2.53%; in experiment [2] it was 21.1%; in experiment [3] it was -1.66%; in [4], -2.5%; in experiment [5] it was 3.8%; in experiment [6], 3.55%. In addition, the Percent Effect came to 20.4% in experiment [7]; 2.21% in experiment [8]; 3.19% in experiment [9]; 15.6% in experiment [10]; 41.3% in experiment [11].
Consider `CC(C)[C@H](NC(=O)NC1CCS(=O)(=O)C1)C(=O)NCc1ccccc1Cl` (stereo partly specified), for which the Percent Effect was -0.711% in [1]; -6.67% in experiment [2]; 4.79% in experiment [3]; 4.22% in experiment [4]; -6.88% in [5]; -4.05% in experiment [6]. The Percent Effect is 3.51% in experiment [7]; -4.73% in experiment [8]; -5.29% in [9]; -2.56% in [10]; 1.25% in [11].
`CN(Cc1ccc(Cl)c(Cl)c1)C(=O)CNC(N)=O`: the Percent Effect in experiment [1] is -3.49%; in [2], 10.5%; in experiment [3], 9.37%; in [4], -5.68%; in [5] it was 3.6%; in [6], -13%. The Percent Effect is 17.4% in experiment [7]; 2.07% in experiment [8]; 4.25% in [9]; 15.6% in experiment [10]; -1.83% in experiment [11].
With `Cc1nn(C)c2c(N3CCN(C(=O)NC4CCCCC4)CC3)ncnc12`, the Percent Effect in experiment [1] was -1.64%; in experiment [2], 9.33%; in [3] it was -2.22%; in experiment [4] it was -3.41%; in [5], -5.5%; in experiment [6], 0.528%. For the same compound, the Percent Effect in [7] was 11.7%; in [8], 0.346%; in [9] it was 2.12%; in [10] it was 5.13%; in [11], -10.1%.
For `Cc1cc(C)n(CC2CCCN2CC(=O)N(C)Cc2cnn(C)c2)n1` (stereo unspecified), the Percent Effect is -5.54% in [1]; 8.11% in experiment [2]; -10.7% in experiment [3]; 3.9% in experiment [4]; 1.04% in experiment [5]; -4.01% in experiment [6]. Further, the Percent Effect in experiment [7] was 13%; in experiment [8], 9.55%; in experiment [9] it was 6.4%; in experiment [10], 13.6%; in experiment [11], -11.6%.
Turning to `Cc1oc(C)c(C(=O)NCc2ccccc2S(=O)(=O)N(C)C)c1C`, the Percent Effect in [1] was -1.39%; in experiment [2], 10.5%; in experiment [3], 8.5%; in experiment [4] it was 1.67%; in [5], -3.01%; in [6] it was -3.83%. Besides, the Percent Effect in experiment [7] is 8.19%; in experiment [8], 2.68%; in experiment [9] it was 1.47%; in [10] it was 7.32%; in experiment [11] it was -5.82%.
